# Laboratory results taken from publication PMC8384837, “Expanding the binding specificity for RNA recognition by a PUF domain”.
# Positions count from the first letter of the chain named.
# Legend:
# Experiment in all cases: yeast three-hybrid, YBZ-1, SC-Leu-His + 0.5 mM 3-AT, 4 days
# Conditions in all cases: tags: N-Gal4 AD-HA kept; label: inside an RPR1-promoter hybrid RNA with tandem MS2 sites; ssRNA
# PUM1 PUF domain R8-KRT = PUM1 PUF domain R8-KRT (Homo sapiens, UniProt Q14671 828-1176, N1122K;Y1123R;Q1126T)
# Method in brief: (§1)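 The interaction score is the log change in how often each variant appears, from input to selection. Frequencies came from PCR-amplified, Illumina-sequenced repeat regions of Pumilio-1 PUF domain libraries grown in strain YBZ-1 (LexA–MS2 coat fusion, HIS3 reporter) alongside matching RNA elements. Input plates were SC-Leu and selection plates were SC-Leu-His + 0.5 mM 3-AT, each for four days, and the log2 calculation used a pseudocount of 1 where a variant was absent.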
# PUM1 PUF domain R8-HHK = PUM1 PUF domain R8-HHK (Homo sapiens, UniProt Q14671 828-1176, N1122H;Y1123H;Q1126K)
# Method in brief: as §1
# PUM1 PUF domain R8-KWN = PUM1 PUF domain R8-KWN (Homo sapiens, UniProt Q14671 828-1176, N1122K;Y1123W;Q1126N)
# Method in brief: as §1
# PUM1 PUF domain R6-NRK = target: T1, PUM1 PUF domain R6-NRK (Homo sapiens, UniProt Q14671 828-1176, Y1044R;Q1047K)
# T1 sequence: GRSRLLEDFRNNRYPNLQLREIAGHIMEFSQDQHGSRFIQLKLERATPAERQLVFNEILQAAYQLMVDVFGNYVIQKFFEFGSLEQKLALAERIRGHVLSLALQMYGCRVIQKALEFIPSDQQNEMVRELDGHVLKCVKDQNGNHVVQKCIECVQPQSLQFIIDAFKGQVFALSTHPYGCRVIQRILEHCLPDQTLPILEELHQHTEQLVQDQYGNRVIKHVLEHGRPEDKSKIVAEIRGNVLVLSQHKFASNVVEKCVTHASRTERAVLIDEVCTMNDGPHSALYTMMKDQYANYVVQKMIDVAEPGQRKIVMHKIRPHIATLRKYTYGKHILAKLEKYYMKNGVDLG
# Method in brief: as §1
# PUM1 PUF domain R6-SFV = target: T2, PUM1 PUF domain R6-SFV (Homo sapiens, UniProt Q14671 828-1176, N1043S;Y1044F;Q1047V)
# T2 sequence: T1 sequence with N216S, R217F, K220V
# Method in brief: as §1
# PUM1 PUF domain R4-AGY = PUM1 PUF domain R4-AGY (Homo sapiens, UniProt Q14671 828-1176, N971A;H972G;Q975Y)
# Method in brief: as §1
# PUM1 PUF domain R3-YRA = PUM1 PUF domain R3-YRA (Homo sapiens, UniProt Q14671 828-1176, C935Y;Q939A)
# Method in brief: as §1
# PUM1 PUF domain R3-DYG = PUM1 PUF domain R3-DYG (Homo sapiens, UniProt Q14671 828-1176, C935D;R936Y;Q939G)
# Method in brief: as §1
# PUM1 PUF domain R5-RYC = PUM1 PUF domain R5-RYC (Homo sapiens, UniProt Q14671 828-1176, C1007R;R1008Y;Q1011C)
# Method in brief: as §1
# PUM1 PUF domain R6-GWQ = target: T3, PUM1 PUF domain R6-GWQ (Homo sapiens, UniProt Q14671 828-1176, N1043G;Y1044W)
# T3 sequence: T1 sequence with N216G, R217W, K220Q
# Method in brief: as §1
# PUM1 PUF domain R3-FCA = PUM1 PUF domain R3-FCA (Homo sapiens, UniProt Q14671 828-1176, C935F;R936C;Q939A)
# Method in brief: as §1
# PUM1 PUF domain R3-LSQ = PUM1 PUF domain R3-LSQ (Homo sapiens, UniProt Q14671 828-1176, C935L;R936S)
# Method in brief: as §1
# PUM1 PUF domain R7-GVV = PUM1 PUF domain R7-GVV (Homo sapiens, UniProt Q14671 828-1176, S1079G;N1080V;E1083V)
# Method in brief: as §1
# PUM1 PUF domain R7-KYF = PUM1 PUF domain R7-KYF (Homo sapiens, UniProt Q14671 828-1176, S1079K;N1080Y;E1083F)
# Method in brief: as §1
# PUM1 PUF domain R4-PRQ = PUM1 PUF domain R4-PRQ (Homo sapiens, UniProt Q14671 828-1176, N971P;H972R)
# Method in brief: as §1
# PUM1 PUF domain R4-HHN = PUM1 PUF domain R4-HHN (Homo sapiens, UniProt Q14671 828-1176, N971H;Q975N)
# Method in brief: as §1
# PUM1 PUF domain R1-KMV = PUM1 PUF domain R1-KMV (Homo sapiens, UniProt Q14671 828-1176, S863K;R864M;Q867V)
# Method in brief: as §1
# PUM1 PUF domain R1-RKR = PUM1 PUF domain R1-RKR (Homo sapiens, UniProt Q14671 828-1176, S863R;R864K;Q867R)
# Method in brief: as §1
# PUM1 PUF domain R5-KPI = PUM1 PUF domain R5-KPI (Homo sapiens, UniProt Q14671 828-1176, C1007K;R1008P;Q1011I)
# Method in brief: as §1
# PUM1 PUF domain R6-RVT = target: T4, PUM1 PUF domain R6-RVT (Homo sapiens, UniProt Q14671 828-1176, N1043R;Y1044V;Q1047T)
# T4 sequence: T1 sequence with N216R, R217V, K220T
# Method in brief: as §1
sequence,measurement,setting,value
GGCUAGAACUAGUGGAUCCCCCGGCGCCCGGCGGCUCGAGCCCGGGUAAGCGUAAAUAGUCUGCAUGCCGCCGGGCGCCAUGCCUGCAGGUCGACUCUAGAAAACAUG,binding signal,PUM1 PUF domain R8-KRT,2.71 log2 enrichment (interaction score)
same,binding signal,PUM1 PUF domain R8-HHK,3.15 log2 enrichment (interaction score)
same,binding signal,PUM1 PUF domain R8-KWN,2.89 log2 enrichment (interaction score)
GGCUAGAACUAGUGGAUCCCCCGGCGCCCGGCGGCUCGAGCCCGGGUAAGUGUAAAUAGUCUGCAUGCCGCCGGGCGCCAUGCCUGCAGGUCGACUCUAGAAAACAUG,binding signal,PUM1 PUF domain R6-NRK,3.68 log2 enrichment (interaction score)
same,binding signal,PUM1 PUF domain R6-SFV,3.58 log2 enrichment (interaction score)
same,binding signal,PUM1 PUF domain R8-KRT,1.36 log2 enrichment (interaction score)
same,binding signal,PUM1 PUF domain R4-AGY,3.24 log2 enrichment (interaction score)
same,binding signal,PUM1 PUF domain R3-YRA,0.87 log2 enrichment (interaction score)
same,binding signal,PUM1 PUF domain R8-KWN,2.44 log2 enrichment (interaction score)
same,binding signal,PUM1 PUF domain R3-DYG,3.9 log2 enrichment (interaction score)
same,binding signal,PUM1 PUF domain R5-RYC,3.48 log2 enrichment (interaction score)
same,binding signal,PUM1 PUF domain R6-GWQ,5.78 log2 enrichment (interaction score)
GGCUAGAACUAGUGGAUCCCCCGGCGCCCGGCGGCUCGAGCCCGGGUAAGUGUAAGUAGUCUGCAUGCCGCCGGGCGCCAUGCCUGCAGGUCGACUCUAGAAAACAUG,binding signal,PUM1 PUF domain R3-YRA,5.09 log2 enrichment (interaction score)
same,binding signal,PUM1 PUF domain R3-FCA,5.61 log2 enrichment (interaction score)
GGCUAGAACUAGUGGAUCCCCCGGCGCCCGGCGGCUCGAGCCCGGGUAAGUGUAAUUAGUCUGCAUGCCGCCGGGCGCCAUGCCUGCAGGUCGACUCUAGAAAACAUG,binding signal,PUM1 PUF domain R3-LSQ,4.75 log2 enrichment (interaction score)
same,binding signal,PUM1 PUF domain R3-DYG,1.49 log2 enrichment (interaction score)
GGCUAGAACUAGUGGAUCCCCCGGCGCCCGGCGGCUCGAGCCCGGGUAAGUGUUAAUAGUCUGCAUGCCGCCGGGCGCCAUGCCUGCAGGUCGACUCUAGAAAACAUG,binding signal,PUM1 PUF domain R5-RYC,4.89 log2 enrichment (interaction score)
GGCUAGAACUAGUGGAUCCCCCGGCGCCCGGCGGCUCGAGCCCGGGUAAGUUUAAAUAGUCUGCAUGCCGCCGGGCGCCAUGCCUGCAGGUCGACUCUAGAAAACAUG,binding signal,PUM1 PUF domain R7-GVV,2.6 log2 enrichment (interaction score)
GGCUAGAACUAGUGGAUCCCCCGGCGCCCGGCGGCUCGAGCCCGGGUAAGGGUAAAUAGUCUGCAUGCCGCCGGGCGCCAUGCCUGCAGGUCGACUCUAGAAAACAUG,binding signal,PUM1 PUF domain R8-KWN,2.68 log2 enrichment (interaction score)
GGCUAGAACUAGUGGAUCCCCCGGCGCCCGGCGGCUCGAGCCCGGGUAAGUAUAAAUAGUCUGCAUGCCGCCGGGCGCCAUGCCUGCAGGUCGACUCUAGAAAACAUG,binding signal,PUM1 PUF domain R7-KYF,3.75 log2 enrichment (interaction score)
GGCUAGAACUAGUGGAUCCCCCGGCGCCCGGCGGCUCGAGCCCGGGUAAGUGUACAUAGUCUGCAUGCCGCCGGGCGCCAUGCCUGCAGGUCGACUCUAGAAAACAUG,binding signal,PUM1 PUF domain R4-PRQ,3.53 log2 enrichment (interaction score)
GGCUAGAACUAGUGGAUCCCCCGGCGCCCGGCGGCUCGAGCCCGGGUAAGUCUAAAUAGUCUGCAUGCCGCCGGGCGCCAUGCCUGCAGGUCGACUCUAGAAAACAUG,binding signal,PUM1 PUF domain R7-KYF,6.02 log2 enrichment (interaction score)
GGCUAGAACUAGUGGAUCCCCCGGCGCCCGGCGGCUCGAGCCCGGGUAAGUGUAUAUAGUCUGCAUGCCGCCGGGCGCCAUGCCUGCAGGUCGACUCUAGAAAACAUG,binding signal,PUM1 PUF domain R4-HHN,6.48 log2 enrichment (interaction score)
GGCUAGAACUAGUGGAUCCCCCGGCGCCCGGCGGCUCGAGCCCGGGUAAGUGUAAAUCGUCUGCAUGCCGCCGGGCGCCAUGCCUGCAGGUCGACUCUAGAAAACAUG,binding signal,PUM1 PUF domain R1-KMV,3.19 log2 enrichment (interaction score)
same,binding signal,PUM1 PUF domain R1-RKR,3.04 log2 enrichment (interaction score)
GGCUAGAACUAGUGGAUCCCCCGGCGCCCGGCGGCUCGAGCCCGGGUAAGUGUAAAUUGUCUGCAUGCCGCCGGGCGCCAUGCCUGCAGGUCGACUCUAGAAAACAUG,binding signal,PUM1 PUF domain R1-RKR,3.15 log2 enrichment (interaction score)
GGCUAGAACUAGUGGAUCCCCCGGCGCCCGGCGGCUCGAGCCCGGGUAAGUGUCAAUAGUCUGCAUGCCGCCGGGCGCCAUGCCUGCAGGUCGACUCUAGAAAACAUG,binding signal,PUM1 PUF domain R5-KPI,5.02 log2 enrichment (interaction score)
same,binding signal,PUM1 PUF domain R5-RYC,4.73 log2 enrichment (interaction score)
GGCUAGAACUAGUGGAUCCCCCGGCGCCCGGCGGCUCGAGCCCGGGUAAGUGCAAAUAGUCUGCAUGCCGCCGGGCGCCAUGCCUGCAGGUCGACUCUAGAAAACAUG,binding signal,PUM1 PUF domain R6-RVT,4.2 log2 enrichment (interaction score)
